The values below come from ChEMBL document CHEMBL2218924, “A broad activity screen in support of a chemogenomic map for kinase signalling research and drug discovery” (Biochem J, 2013).

For test [1], the target named is T1, Serine/threonine-protein kinase TBK1 (Homo sapiens) (UniProt Q9UHD2).
T1 sequence (whole entry): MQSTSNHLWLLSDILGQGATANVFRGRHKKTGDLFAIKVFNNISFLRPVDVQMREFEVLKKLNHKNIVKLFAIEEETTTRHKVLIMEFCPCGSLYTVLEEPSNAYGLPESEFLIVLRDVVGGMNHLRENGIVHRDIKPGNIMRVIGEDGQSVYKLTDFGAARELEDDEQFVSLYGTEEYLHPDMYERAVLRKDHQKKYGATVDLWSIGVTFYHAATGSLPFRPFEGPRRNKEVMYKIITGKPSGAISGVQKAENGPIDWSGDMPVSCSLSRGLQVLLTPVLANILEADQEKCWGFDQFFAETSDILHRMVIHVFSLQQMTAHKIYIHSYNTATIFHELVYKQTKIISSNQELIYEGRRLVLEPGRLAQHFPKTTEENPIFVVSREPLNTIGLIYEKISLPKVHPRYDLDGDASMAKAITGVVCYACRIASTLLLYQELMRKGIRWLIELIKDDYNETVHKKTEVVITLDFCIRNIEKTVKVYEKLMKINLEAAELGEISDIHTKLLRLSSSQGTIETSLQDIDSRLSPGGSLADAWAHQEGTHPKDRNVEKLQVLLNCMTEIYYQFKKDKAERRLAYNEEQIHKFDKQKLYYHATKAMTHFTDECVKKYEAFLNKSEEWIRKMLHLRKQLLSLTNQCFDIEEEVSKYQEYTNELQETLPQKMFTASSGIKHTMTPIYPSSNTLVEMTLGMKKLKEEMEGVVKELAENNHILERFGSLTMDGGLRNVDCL
As to conditions: at 10 µM.

Test [2] addresses T2, TGF-beta receptor type-1 (Homo sapiens) (UniProt P36897).
T2 sequence (whole entry): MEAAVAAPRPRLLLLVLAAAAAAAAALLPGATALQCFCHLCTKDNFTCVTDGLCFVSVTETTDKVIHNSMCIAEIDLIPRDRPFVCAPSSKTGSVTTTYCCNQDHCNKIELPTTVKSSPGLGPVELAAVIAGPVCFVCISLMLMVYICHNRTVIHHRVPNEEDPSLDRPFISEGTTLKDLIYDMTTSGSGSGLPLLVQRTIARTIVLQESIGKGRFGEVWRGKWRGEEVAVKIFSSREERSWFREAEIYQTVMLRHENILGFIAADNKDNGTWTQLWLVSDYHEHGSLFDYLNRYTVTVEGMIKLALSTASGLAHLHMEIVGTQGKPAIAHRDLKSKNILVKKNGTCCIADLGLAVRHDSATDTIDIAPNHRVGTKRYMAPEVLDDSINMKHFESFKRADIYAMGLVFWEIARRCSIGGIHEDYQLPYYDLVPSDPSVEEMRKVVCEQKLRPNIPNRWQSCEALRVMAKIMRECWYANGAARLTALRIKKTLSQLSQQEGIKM
As to conditions: at 1 µM.

Test [3] has as its target T2, TGF-beta receptor type-1 (Homo sapiens). The note with it: at 10 µM.
Test [4] concerns the target Insulin-like growth factor 1 receptor (Homo sapiens) (UniProt P08069). The note with it: at 1 µM.
For test [5] the target is unchanged. As to conditions: at 10 µM.
Test [6] addresses T3, Inhibitor of nuclear factor kappa-B kinase subunit alpha (Homo sapiens) (UniProt O15111).
T3 sequence (whole entry): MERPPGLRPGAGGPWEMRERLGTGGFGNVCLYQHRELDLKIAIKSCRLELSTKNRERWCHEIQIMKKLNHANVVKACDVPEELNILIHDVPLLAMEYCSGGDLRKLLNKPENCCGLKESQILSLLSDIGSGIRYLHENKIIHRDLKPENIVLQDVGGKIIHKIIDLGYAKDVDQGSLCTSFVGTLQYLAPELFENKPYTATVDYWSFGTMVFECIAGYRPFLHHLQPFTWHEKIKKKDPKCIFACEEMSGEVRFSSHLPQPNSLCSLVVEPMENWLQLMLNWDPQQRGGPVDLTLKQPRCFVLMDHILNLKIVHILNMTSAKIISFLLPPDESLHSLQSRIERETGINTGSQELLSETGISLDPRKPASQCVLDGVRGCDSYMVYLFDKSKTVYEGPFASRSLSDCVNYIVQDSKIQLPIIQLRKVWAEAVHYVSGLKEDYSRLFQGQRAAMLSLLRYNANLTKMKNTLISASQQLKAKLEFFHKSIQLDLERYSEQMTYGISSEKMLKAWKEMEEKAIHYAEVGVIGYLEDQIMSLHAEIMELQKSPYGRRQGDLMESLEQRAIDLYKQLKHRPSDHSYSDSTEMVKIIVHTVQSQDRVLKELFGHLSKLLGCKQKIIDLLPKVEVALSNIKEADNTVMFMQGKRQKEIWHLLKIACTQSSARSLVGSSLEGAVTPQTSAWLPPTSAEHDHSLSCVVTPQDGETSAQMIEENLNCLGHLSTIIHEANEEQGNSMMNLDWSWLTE
As to conditions: at 1 µM.

In test [7] the target is T3, Inhibitor of nuclear factor kappa-B kinase subunit alpha (Homo sapiens). The note with it: at 10 µM.
The target of test [8] is T4, Inhibitor of nuclear factor kappa-B kinase subunit beta (Homo sapiens) (UniProt O14920).
T4 sequence (whole entry): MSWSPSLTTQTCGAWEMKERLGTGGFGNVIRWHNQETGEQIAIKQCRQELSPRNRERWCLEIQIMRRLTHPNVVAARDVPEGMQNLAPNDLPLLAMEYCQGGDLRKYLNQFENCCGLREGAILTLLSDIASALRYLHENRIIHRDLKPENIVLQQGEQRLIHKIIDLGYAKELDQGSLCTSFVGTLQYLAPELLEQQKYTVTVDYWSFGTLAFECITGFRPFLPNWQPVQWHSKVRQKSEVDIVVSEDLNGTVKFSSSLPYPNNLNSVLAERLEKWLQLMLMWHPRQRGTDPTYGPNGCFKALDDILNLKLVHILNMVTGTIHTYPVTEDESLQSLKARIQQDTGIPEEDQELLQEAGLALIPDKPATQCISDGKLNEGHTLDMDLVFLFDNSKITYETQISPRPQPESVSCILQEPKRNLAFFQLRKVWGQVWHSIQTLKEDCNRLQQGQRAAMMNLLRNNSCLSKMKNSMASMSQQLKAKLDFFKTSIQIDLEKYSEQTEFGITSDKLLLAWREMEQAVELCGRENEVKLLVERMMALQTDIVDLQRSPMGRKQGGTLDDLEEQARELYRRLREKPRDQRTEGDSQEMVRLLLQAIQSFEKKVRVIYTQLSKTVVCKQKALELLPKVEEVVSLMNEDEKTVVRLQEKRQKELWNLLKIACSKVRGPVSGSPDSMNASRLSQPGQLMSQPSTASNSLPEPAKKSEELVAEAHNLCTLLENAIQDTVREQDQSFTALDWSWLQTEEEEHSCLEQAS
The note with it: at 1 µM.

In test [9] the target is T4, Inhibitor of nuclear factor kappa-B kinase subunit beta (Homo sapiens). The note with it: at 10 µM.
Test [10] addresses Insulin receptor (Homo sapiens) (UniProt P06213). As to conditions: at 1 µM.

Sequence of Insulin-like growth factor 1 receptor (Homo sapiens) (P08069 31-736 limits assumed): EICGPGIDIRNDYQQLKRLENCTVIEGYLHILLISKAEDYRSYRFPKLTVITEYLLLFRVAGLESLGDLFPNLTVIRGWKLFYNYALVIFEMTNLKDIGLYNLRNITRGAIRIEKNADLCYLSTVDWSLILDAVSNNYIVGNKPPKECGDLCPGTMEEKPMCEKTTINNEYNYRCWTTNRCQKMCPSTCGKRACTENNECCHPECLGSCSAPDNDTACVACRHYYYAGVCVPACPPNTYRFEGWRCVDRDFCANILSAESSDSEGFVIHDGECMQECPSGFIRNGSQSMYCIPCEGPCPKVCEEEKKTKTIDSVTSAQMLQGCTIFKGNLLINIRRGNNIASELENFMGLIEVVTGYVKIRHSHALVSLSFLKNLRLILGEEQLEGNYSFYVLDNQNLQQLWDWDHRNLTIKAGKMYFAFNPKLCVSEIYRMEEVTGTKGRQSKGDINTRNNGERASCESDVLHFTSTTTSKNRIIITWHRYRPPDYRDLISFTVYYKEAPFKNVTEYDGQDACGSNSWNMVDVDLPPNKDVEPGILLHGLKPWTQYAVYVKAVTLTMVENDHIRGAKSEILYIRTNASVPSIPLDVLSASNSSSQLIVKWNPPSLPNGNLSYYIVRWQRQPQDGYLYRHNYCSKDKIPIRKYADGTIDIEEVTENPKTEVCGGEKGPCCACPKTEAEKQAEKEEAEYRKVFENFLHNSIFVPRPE
Sequence of Insulin-like growth factor 1 receptor (Homo sapiens) (P08069 741-1367 limits assumed): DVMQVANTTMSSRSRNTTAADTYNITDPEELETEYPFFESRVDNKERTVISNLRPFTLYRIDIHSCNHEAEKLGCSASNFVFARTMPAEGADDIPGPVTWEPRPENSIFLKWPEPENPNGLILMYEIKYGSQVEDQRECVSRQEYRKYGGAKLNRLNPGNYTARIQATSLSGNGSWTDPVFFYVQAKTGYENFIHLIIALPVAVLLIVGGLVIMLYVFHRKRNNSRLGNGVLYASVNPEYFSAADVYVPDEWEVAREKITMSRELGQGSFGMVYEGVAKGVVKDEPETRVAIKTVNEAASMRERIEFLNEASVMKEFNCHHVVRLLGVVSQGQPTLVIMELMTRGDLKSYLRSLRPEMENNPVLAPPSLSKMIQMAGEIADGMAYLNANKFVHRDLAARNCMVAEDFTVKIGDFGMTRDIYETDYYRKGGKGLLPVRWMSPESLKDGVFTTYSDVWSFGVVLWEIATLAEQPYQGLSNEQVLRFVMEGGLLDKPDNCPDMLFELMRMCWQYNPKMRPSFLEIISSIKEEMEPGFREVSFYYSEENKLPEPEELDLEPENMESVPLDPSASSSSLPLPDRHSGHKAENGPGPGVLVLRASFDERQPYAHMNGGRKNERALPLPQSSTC
Sequence of Insulin receptor (Homo sapiens) (P06213 28-758 limits assumed): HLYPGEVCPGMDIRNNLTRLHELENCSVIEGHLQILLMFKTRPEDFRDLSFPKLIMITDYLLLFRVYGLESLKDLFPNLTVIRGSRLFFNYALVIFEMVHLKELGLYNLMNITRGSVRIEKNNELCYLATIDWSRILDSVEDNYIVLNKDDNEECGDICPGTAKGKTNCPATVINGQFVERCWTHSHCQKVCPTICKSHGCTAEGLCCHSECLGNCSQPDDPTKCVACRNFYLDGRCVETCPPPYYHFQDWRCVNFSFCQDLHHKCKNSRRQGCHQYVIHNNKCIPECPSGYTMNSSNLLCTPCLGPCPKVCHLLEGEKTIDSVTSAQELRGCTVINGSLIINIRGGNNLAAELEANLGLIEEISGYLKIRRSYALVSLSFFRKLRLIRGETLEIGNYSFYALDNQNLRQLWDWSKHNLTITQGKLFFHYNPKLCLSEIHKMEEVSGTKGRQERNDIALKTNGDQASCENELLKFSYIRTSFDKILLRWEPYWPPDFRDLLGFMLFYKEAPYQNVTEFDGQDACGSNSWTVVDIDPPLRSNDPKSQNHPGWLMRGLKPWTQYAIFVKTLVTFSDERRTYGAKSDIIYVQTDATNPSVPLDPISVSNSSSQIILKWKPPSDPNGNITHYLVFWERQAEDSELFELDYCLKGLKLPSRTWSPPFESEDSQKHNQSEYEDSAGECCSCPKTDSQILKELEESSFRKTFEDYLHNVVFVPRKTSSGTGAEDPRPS
Sequence of Insulin receptor (Homo sapiens) (P06213 763-1382 limits assumed): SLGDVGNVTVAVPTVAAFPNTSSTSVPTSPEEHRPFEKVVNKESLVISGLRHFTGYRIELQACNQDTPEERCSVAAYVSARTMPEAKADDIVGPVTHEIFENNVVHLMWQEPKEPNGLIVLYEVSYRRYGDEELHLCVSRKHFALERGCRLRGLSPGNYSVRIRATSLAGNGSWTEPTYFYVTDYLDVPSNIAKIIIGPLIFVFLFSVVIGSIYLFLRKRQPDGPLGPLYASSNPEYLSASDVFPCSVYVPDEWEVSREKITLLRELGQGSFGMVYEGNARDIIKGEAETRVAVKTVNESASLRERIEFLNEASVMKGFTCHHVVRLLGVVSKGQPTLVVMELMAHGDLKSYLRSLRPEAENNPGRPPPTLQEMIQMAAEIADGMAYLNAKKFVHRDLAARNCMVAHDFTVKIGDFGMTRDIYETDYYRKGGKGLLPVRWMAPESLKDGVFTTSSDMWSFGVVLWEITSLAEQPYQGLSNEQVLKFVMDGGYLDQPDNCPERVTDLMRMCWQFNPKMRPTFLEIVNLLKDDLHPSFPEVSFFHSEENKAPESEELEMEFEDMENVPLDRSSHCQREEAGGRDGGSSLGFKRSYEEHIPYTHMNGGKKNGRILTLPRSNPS

As to `Oc1c2ccccc2c2c3c(cccc13)N=N2`, the residual activity in test [1] worked out at 11%; in test [2], 88%; in [3] it was 74%; in test [4] it was 92%; in test [5] it was 49%; in test [6] it was 57%. The residual activity is 21% in test [7], 78% in test [8], 43% in [9] and 81% in test [10].

Broadly, the residual activity is the share of the control activity or signal that is left under treatment.
